Data as given in PubChem BioAssay AID893 (National Center for Advancing Translational Sciences (NCATS), 2007).
“And” between values parts separate entries of the source, which are not always exact repeats. Identical values can stand only once. Hit rate of the full screen: of about 75,000 compounds, about 5,700 (7.6%) were called active. Roughly 7% stayed inconclusive and do not appear here. Calls follow the shape of the dose curve; as a rule, active = well fitted inhibition curve with a large enough effect; inconclusive = small, poorly fitted or top-dose-only effect; inactive = no such curve, though single readings can be large or run the other way. What follows is part of a selection rich in actives, with near analogues and random picks from the rest.

Target: 3-hydroxyacyl-CoA dehydrogenase type-2 (Homo sapiens) (UniProt Q99714)
Experiment: qHTS Assay for Inhibitors of HSD17B4, hydroxysteroid (17-beta) dehydrogenase 4;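 also: the protocol describes HADH2 (HSD17B10) and not the HSD17B4 of the title; nearly all actives have a fitted effect of over 70% in size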
Conditions: recombinant HSD17B10, NADH fluorescence kinetic; series mostly up to 57.1 µM; activity change, negative = inhibition: at the top concentration
In short: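 20 nM HADH2, pH 9.0 Tris/Tween; cpd preinc 15 min RT; start w/ 1 mM NAD+ + 90 uM b-hydroxybutyryl-CoA; kinetic fluor ex360/em450 q30s x 4 min; delta last-first.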
% is scaled to controls: 0 for no effect and ±100 for the full control effect; potency is read from the fitted curve at half-maximal effect.

Compound	activity change, negative = inhibition	Potency
CCC(C(=O)NC1CCCC1)N(C(=O)c1snc(C(N)=O)c1N)c1ccc2c(c1)OCCO2 (stereo not given)	-17.9% (inactive)	–
C=CCN1C(=O)C(O)(CC(=O)c2ccc(Cl)cc2)c2ccccc21 (stereo not given)	-9.85% (inactive)	–
CCOCCCNC(=O)c1c[nH]c2cc(C)ccc2c1=O	-2.6% (inactive)	–
Cc1nc2cnc(N3CCN(C)CC3)nc2n(CCC#N)c1=O	–	31.6 µM (active)
COc1ccc(OCCCC(=O)Nc2nnc(C3CCCO3)s2)cc1 (stereo not given)	-0.481% (inactive)	–
COc1cccc(NC(=O)C(C)Oc2ccccc2)c1 (stereo not given)	-0.198% (inactive)	–
CN(C)CCCn1c2ccccc2c2cnccc21	7.17% [at 11.4 µM] (inactive)	–
C=CCOC(=O)c1ccccc1C(=O)OCC=C	1.8% (inactive)	–
CC1=C(C(=O)Nc2ccc(Cl)cc2)C(c2ccco2)NC(=O)N1 (stereo not given)	-1.26% (inactive)	–
Cc1cc(NS(=O)(=O)c2ccccc2)no1	3.57% (inactive)	–
Cc1cccc(CNc2ccnc(-c3cccnc3)n2)c1	-10.9% (inactive)	–
CC(=O)CC(C)C	5.18% (inactive)	–
COc1cccc([C@H]2Oc3ccc(OC)cc3/C(=N\OCC[C@@H]3C=C[C@H](OC(C)=O)[C@H](COC(C)=O)O3)[C@@H]2O)c1	-5.53% [at 11.4 µM] (inactive)	–
COCCCNC(=O)c1ccc2c(c1)ncn2-c1ccccc1OC	-20.2% (inactive)	–
C=CCn1c(C(C)NC(=O)CC)nc2ccccc21 (stereo not given)	-4.61% (inactive)	–
CNc1ncnc2ccc(-c3cccc(NS(C)(=O)=O)c3)cc12	4.55% (inactive)	–
c1ccc(CCN2CCN=C2Cc2ccccc2)cc1	7.62% [at 11.4 µM] (inactive)	–
Cc1ccc(NC(=O)c2cccc(N(C)C)c2)cc1NC(=O)c1ccc(O)cc1	–	31.6 µM (active)
CCc1ccc2oc(-c3ccc(N)cc3)nc2c1	–	25.1 µM (active)
Cc1nnc(SCC(N)=O)n1CC1CCCO1 (stereo not given)	16% (inactive)	–
CC(C)c1ccc(OCC(O)Cn2cnc3ccccc32)cc1 (stereo not given)	-11% (inactive)	–
COc1ccc(N(Cc2cc3cc(OC)ccc3[nH]c2=O)S(C)(=O)=O)cc1	5.18% (inactive)	–
COC(=O)[C@@H]1C[C@@]2(O)[C@@H](O)[C@@H](O)[C@@H](O)C[C@H]2N1Cc1ccc(C)s1	15% (inactive)	–
CCC(=O)c1ccc(OCC(O)CN2CC(C)OC(C)C2)cc1 (stereo not given)	0.889% (inactive)	–
N=c1c2c3c(sc2ncn1CCCN1CCOCC1)CCCCC3	5.59% (inactive)	–

Compound	activity change, negative = inhibition	Potency
N#CCC(=O)NC(=O)NCC1CC1	26.3% (inactive)	–
CCOc1ccc2nc(NCCNS(=O)(=O)c3ccccc3)c(C#N)cc2c1	–	25.1 µM (active)
Cc1ccc2c(CSc3nncs3)cc(=O)oc2c1	–	12.6 µM (active)
C#CCNc1nc(C(C)C)nc2c1nnn2Cc1ccccc1F	-1.81% (inactive)	–
CCC[C@@H]1C[C@@]1(CCC)[C@@H](NC(=O)c1ccccc1)c1ccc(C(=O)OC)cc1	0.355% (inactive)	–
CN1CCc2nc(-c3ccccc3)c(-c3ccccc3)cc2C1	2.91% [at 11.4 µM] (inactive)	–
CCOC(=O)C1=C(CC)Nc2ccccc2N=C1NC(=O)c1cccc(S(=O)(=O)N2CCCC2)c1	-10.6% (inactive)	–
COC(=O)c1cnn2c(C(F)(F)F)cc(-c3ccco3)nc12	–	25.1 µM (active)
CO[C@H]1COC(=O)C/C=C\[C@H](C)COC(=O)[C@@H](OCc2ccccc2)/C=C\[C@@H]1C	-3.84% [at 11.4 µM] (inactive)	–
Cn1c(=O)n2n(c1=O)[C@H]1[C@H](O)[C@H]3O[C@H]3C(=O)[C@H]1CC2	-7.54% [at 11.4 µM] (inactive)	–
CN1CCN(Cc2nc3c(c(=O)n(C)c(=O)n3C)n2Cc2cccc3ccccc23)CC1	2.52% (inactive)	–
c1cc(-n2cnnn2)ccc1NC1=NCCC1	9.21% (inactive)	–
CCCc1[nH]nc2c1C(C1CC=CCC1)C(C#N)=C(N)O2 (stereo not given)	-17.4% (inactive)	–
Clc1ccc(CSc2nnc([C@@H]3CCCN3)o2)cc1	0.227% (inactive)	–
C=C[C@](C)(O)CCC1C(=C)CCC2[C@@](C)(CO)CCC[C@@]12C (stereo not given in full)	-2.46% (inactive)	–
Cc1ccc(S(=O)(=O)NCC(=O)N(CC(=O)NC2CCCCC2)Cc2ccco2)cc1	2.39% (inactive)	–
Cc1cc(Cl)c(S(=O)(=O)NCC2CCCO2)cc1OCC(N)=O (stereo not given)	4.23% (inactive)	–
C/C(=C\C(=O)c1cccnc1)Nc1ccc(C)c(C)c1	-6.77% (inactive)	–
CNC(=O)CSc1nnc(CCc2ccccc2)n1-c1ccccc1	-5.46% (inactive)	–
CC[C@H](c1ccccc1)c1cc(C(C)(C)C)cc(C(C)(C)C)c1O	-3.63% [at 11.4 µM] (inactive)	–
CSCCC(Nc1nc2ccccc2s1)C(=O)O (stereo not given)	-0.585% (inactive)	–
CC1CCCCC1NC(=O)CCS(=O)(=O)c1cccc2nonc12 (stereo not given)	-8.2% (inactive)	–
CCOC(=O)CCc1c(C)c2ccc(OCc3nn[nH]n3)c(C)c2oc1=O	–	31.6 µM (active)
Cc1ccc2cccc(O)c2[n+]1[O-]	-28.9% (inactive)	–
Cc1ccc(F)cc1NC(=O)c1ccc2c(c1)OCO2	–	inactive

Compound	activity change, negative = inhibition	Potency
CCCC(NS(=O)(=O)c1ccc(OC)cc1)C(=O)O (stereo not given)	13.1% (inactive)	–
COc1ccc2c3c(c(=O)oc2c1OCC(=O)C(C)(C)C)CCCC3	–	25.1 µM (active)
COCCNCCOCCOc1cccc(OC)c1	4.86% (inactive)	–
CO[C@@H]1COC(=O)C/C=C\[C@H](C)[C@@H](NS(=O)(=O)c2ccc(C)cc2)COC(=O)C/C=C\[C@@H]1C	2.45% [at 11.4 µM] (inactive) and 8.54% [at 11.4 µM] (inactive)	–
CN1CCN(c2ncc3nc(-c4ccc(Cl)cc4)c(=O)n(-c4ccccc4)c3n2)CC1	–	25.1 µM (active)
CCOC(=O)c1ccccc1NC(=O)CC1Nc2ccccc2NC1=O (stereo not given)	0.318% (inactive)	–
CC(C)(O/N=C(\C(=O)N[C@@H]1C(=O)N2C(C(=O)[O-])=C(C[n+]3ccccc3)CS[C@@H]12)c1csc(N)n1)C(=O)O	-25.6% [at 25.6 µM] (inactive)	–
COC(=O)[C@H](C)[C@H]1C[C@]1(C)[C@H](NC(=O)OCc1ccccc1)c1ccccc1	-4.85% (inactive)	–
COc1cccc(C2/C(=C(/O)c3ccncc3)C(=O)C(=O)N2CCCN(C)C)c1 (stereo not given)	-1.78% (inactive)	–
Cc1ccc(-n2ncc3c(N4CCN(c5ccc(F)cc5)CC4)ncnc32)c(C)c1	-2.46% (inactive)	–
Cc1cc(C)c2[nH]c(=O)c(C(c3nnnn3Cc3ccc4c(c3)OCO4)N3CCCC3)cc2c1 (stereo not given)	51.7% (inactive)	–
CC(=O)N(CC1CCCO1)C1(C(=O)NC2CCCC2)CCCCC1 (stereo not given)	11.9% (inactive)	–
CCn1c2c(c3ccc(OC)cc31)CCCC2=O	–	25.1 µM (active)
O=C(CSC1=Nc2ccccc2C2=NC(c3ccccc3)C(=O)N12)NCC1CCCO1 (stereo not given)	–	31.6 µM (active)
O=C(c1csnn1)N1CCC2(CCN(Cc3nccs3)CC2)CC1	-2.61% (inactive)	–
Cc1nnc(SCC(=O)NCc2ccccc2)s1	4.45% (inactive)	–
CCc1nc2oc3ccccc3c(=O)c2c(=O)n1Cc1ccc(OC)cc1	-5.68% (inactive)	–
CC(=O)Nc1ccc(-c2cn3cccnc3n2)cc1	–	10 µM (active)
CC(=O)Oc1cccc(N2C(=O)C3CC=C(Cl)CC3C2=O)c1 (stereo not given)	5.42% (inactive)	–
CCCc1[nH]nc2c1C(c1ccc(OC(=O)c3ccco3)cc1)C(C#N)=C(N)O2 (stereo not given)	3.66% (inactive)	–
O=c1c2ccccc2oc2nc(C3CCCCC3)n(Cc3ccco3)c(=O)c12	-7.64% (inactive)	–
CCOc1ccc(C(=O)Nc2cc(OC)ccc2OC)cc1	-11.3% (inactive)	–
c1ccc(CSCCc2ccncc2)cc1	1.7% [at 11.4 µM] (inactive)	–
COCCNc1ncnc2ccc(-c3cccnc3)cc12	–	31.6 µM (active)
CC(C)OC(=O)C(C#N)c1nc2ccccc2nc1N1CCN(Cc2ccccc2)CC1 (stereo not given)	-5.29% (inactive)	–

Compound	activity change, negative = inhibition	Potency
CCCCNc1nc(C)nc2c1nc(-c1ccccc1)n2CCCCN(CC)CC	–	25.1 µM (active)
CCN1CCCC1CNC(=O)Cn1cnc2ccc(S(=O)(=O)N3CCC(C)CC3)cc2c1=O (stereo not given)	0.495% (inactive)	–
CCOc1cc(C2C(C(=O)OC)=CN(C3CCCC3)C=C2C(=O)OC)cc(Br)c1O	–	25.1 µM (active)
COCCNc1ncnc2ccc(-c3ccccc3CN(C)C)cc12	4.95% (inactive)	–
Cc1cccc(CNc2cc(-c3ccccc3Cl)ncn2)c1	-4.03% (inactive)	–
CCCC[C@@H]1C[C@H]1C(NC(=O)c1ccco1)c1ccc(C(=O)OC)cc1 (stereo not given in full)	-1.66% (inactive)	–
C[N+]1(CCN=C=NC2CCCCC2)CCOCC1	-0.294% [at 11.4 µM] (inactive)	–
COc1c(C(=O)N2CCCC2)ccc2ccccc12	4.92% (inactive)	–
O=C(O)CCC(=O)N(Cc1ccco1)c1nc(-c2ccccc2)cs1	1.5% (inactive)	–
Cc1ccc(-c2nc(CS(=O)CC(=O)NC3CCCC3)c(C)o2)cc1 (stereo not given)	-6% (inactive)	–
CCN1C(=O)c2cccc3c(N)ccc1c23	0.994% (inactive)	–
CN1C(=O)c2ccc(NC(=O)C3CCCCC3)cc2C1=O	–	25.1 µM (active)
CC(=O)N(Cc1cccs1)C1CCOC(C)(C)C1 (stereo not given)	-3.43% (inactive)	–
CC[C@@H]1Cc2cc(O)ccc2C2=C1c1ccc(O)cc1C[C@H]2CC	–	25.1 µM (active)
CCCCn1nnnc1NCc1cc(OC)c(OC)c(OC)c1	13.8% (inactive)	–
CCOC(=O)N1CCN(C(=O)c2n[nH]c(=O)c3ccccc23)CC1	0.0442% (inactive)	–
COc1ccc2[nH]cc(CCNc3cc(-c4ccccc4CN(C)C)ncn3)c2c1	17.2% (inactive)	–
COCC(=O)Nc1nnc(COc2ccccc2)s1	-1.86% (inactive)	–
O=C(NCc1ccccn1)c1ccc2nc(-c3ccco3)c(-c3ccco3)nc2c1	–	12.6 µM (active)
COC(=O)c1cc(S(=O)(=O)NC2CCN(Cc3ccccc3)CC2)cn1C	-3.37% (inactive)	–
C=CCn1c(N)c(C(=O)OCC(C)C)c2nc3ccccc3nc21	–	31.6 µM (active)
CCOC(=O)C1=C(C)NC(=O)N(C(C)=O)C1c1ccc(Cl)cc1 (stereo not given)	-3.44% (inactive)	–
N#Cc1nc(COc2ccc(-c3ccccc3)cc2)oc1NCc1cccnc1	-5.22% (inactive)	–
Cc1c2cn[nH]c(=O)c2c(C)n1Cc1ccc(F)cc1	-2.15% (inactive)	–
O=C(c1cc(-c2cccs2)on1)N1CCCCC1	-2.58% (inactive)	–
